Measured values: PubChem BioAssay (NCI)
The panel holds about 79,000 compounds, 15% with a hit somewhere; the sample as a whole holds those more often. Active and inactive are the calls of the source. Rule as the data show it: active = growth inhibition above about 70%; inactive = the rest.

assay: NCI Yeast Anticancer Drug Screen. Data for the mlh1 rad18 strain (AID 175); conditions: S. cerevisiae mlh1 rad18 strain growth inhibition; at 50.0 µM; active compounds read high
Procedure, shortened: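 Yeast w/ defined DNA-repair lesions; compound exposure; growth vs vehicle controls → % inhibition.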

Structure (SMILES)	growth inhibition
O=[N+]([O-])c1ccc(N=NNc2ccc([N+](=O)[O-])cc2)cc1	5.4% (inactive)
CC(=O)Nc1ccc(/C=C2\N=C(c3ccccc3)OC2=O)cc1	10.3% (inactive)
CN(C)CC(C)(C)CO	4.95% (inactive)
CCOc1snc(C(Cl)(Cl)Cl)c1Cl	8.2% (inactive)
CN1CCC2(CC1)C(=O)N(Cc1ccccc1)C(=O)C2c1ccccc1 (stereo not drawn)	-13.4% (inactive)
COc1ccc(C2=C/C(=C/c3cccs3)C(=O)O2)cc1	0.15% (inactive)
BrC1(Br)C2COCOCC21 (stereo not drawn)	8.05% (inactive)
COc1ccc(C(O)Cc2ccccc2)cc1 (stereo not drawn)	-6.4% (inactive)
COC(=O)C(C(=O)OC)C(c1cccc([N+](=O)[O-])c1)C(N)c1ccccc1 (stereo not drawn)	56.4% (inactive)
CCOC(=O)NCC1(c2ccccc2)CCN(Cc2ccccc2)CC1	-1.7% (inactive)
O=C(O)Cc1ccc(-c2ccccc2)[nH]1	-12% (inactive)
COc1ccc2nccc(/C=C/CC3CCN(C(C)=O)CC3)c2c1	74.8% (active)
COc1cc2c[n+](C)c3c(c2cc1OC)Cc1cc2c(cc1-3)OCO2	6.25% (inactive)
CCOC(=O)C1=C(Nc2ccc(Cl)cc2Cl)OCC1=O	10.2% (inactive)
O=C(c1nc2ccc(Cl)cc2[nH]c1=O)C(O)c1ccco1 (stereo not drawn)	-13.2% (inactive)
COc1cc(NCCCCCNC(C)C)c2ncccc2c1OC	-3.1% (inactive)
CC(=O)Nc1cc(F)c(N)c(F)c1	-3.8% (inactive)
CC1=CC2C(c3ccccc3)Nc3ccccc3N2C1=O (stereo not drawn)	-6.45% (inactive)
